Compound activity from PubChem BioAssay.
hERG WT inh: blocks the wildtype human KCNH2 potassium channel | Q12809 | activity change, % at 1.84 µM | U2OS, BacMam KCNH2, thallium flux FluxOr; active compounds read low | AID 720551 | hit rate 0.37% among 340,000;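 active means maximum activity change below -70%; inconclusive means maximum activity change between -70% and -50%; inactive means maximum activity change above -50%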; further: on the % scale 0 is the no-effect control and ±100 the full control effect
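U2OS cells were transduced with wild-type KCNH2 virus (2.03 x 10^8 / mL) for 4 h at room temperature, then cultured overnight at 37 C. Thallium flux was read with FluxOr dye. Rate constants were normalized to DMSO controls.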
TRPV1 potentiator: enhances activation of the human vanilloid receptor TRPV1; AID 540277; potentiation, % at 8.33 µM; TRPV1-expressing cells, Fluo-8 calcium influx, capsaicin EC20 potentiation; Q8NER1; hit rate 0.02% among 320,000; in the data active means potentiation above about 80%; inconclusive means between about 30% and that limit; further: 0% is about no effect
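Cells expressing TRPV1 were dye-loaded with Fluo-8 and read kinetically: 10 s baseline, 3 min after compound (agonist portion), then 2 min after EC20 capsaicin (allosteric enhancer portion). Calcium-bound dye fluorescence at 480/520 nm.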
TRPML1 blocker: blocks the human TRPML1 channel; Q9GZU1; activity change, negative = inhibition, % (test concentration not listed); hit rate 0.02% among 390,000; TRPML1-inducible cells, Ca2+ dye fluorescence, FDSS; active compounds read low; inhibition of EC80 agonist-evoked calcium signal; in the data active means activity change below about -50%; inconclusive means between about -30% and that limit;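 further: stimulus is agonist 54-4 at its EC80 concentration; on the % scale 0 is the no-effect control and ±100 the full control effect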
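Calcium fluorescence in TRPML1-DL cells induced overnight with Tet: a 110 s read after compound pin addition, then a 110 s antagonist read after challenge with 54-4 at 4 uM final (EC80).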
KCNH2 3.1 block: blocks the human KCNH2 3.1 channel isoform; activity change, % (tested at about 1.8 µM); hit rate 0.95% among 340,000; U2OS KCNH2 3.1, thallium flux FluxOr; active compounds read low; AID 720553;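 active means maximum activity change below -70%; inconclusive means maximum activity change from -70% to -50%; inactive means maximum activity change above -50%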;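 further: thallium influx rate constant from kinetic fluorescence after stimulation buffer; on the % scale 0 is the no-effect control and ±100 the full control effect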
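FluxOr-based Tl+ influx in U2OS cells transduced with KCNH2 3.1 virus; rate constants normalized to DMSO controls.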
TRPV1 ag: agonists of human vanilloid receptor 1 (TRPV1). activation, % at 8.33 µM. AID 540275. hit rate 0.19% among 320,000. Q8NER1. TRPV1-expressing cells, Fluo-8 calcium influx, agonist mode; in the data active means activation above about 80%; inconclusive means between about 30% and that limit; further: 0% is about no effect
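Fluo-8 calcium influx in TRPV1-expressing cells, kinetic read (ex 480/em 520 nm). Compound added and read 3 min for agonist activity, followed by capsaicin at EC20 final and 2 min further read for enhancement.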
TRPML1 agonist: agonists of human TRPML1 channel; TRPML1-expressing cells, Ca2+ dye fluorescence, FDSS; activation, % (no concentration beside the values); hit rate 0.12% among 410,000; in the data active means activation above about 50%; inconclusive means mostly about 30% to 49%; further: 0% is about no effect
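Cells: TRPML1-DL, 1X Tet inducer, ~16 h at 37 degrees C/5% CO2. Dye: ABD Ca8 no-wash + quencher, 45-90 min RT. Read: 10 s baseline, compound add, 110 s agonist phase; 54-4 EC80 (4uM final), 110 s antagonist phase.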
Active calls of the source: *; ? = inconclusive; . = no result shown. A selection: hits, their analogues and other compounds. The true share with any hit is near 1.3%.

SMILES	hERG WT inh	TRPV1 potentiator	TRPML1 blocker	KCNH2 3.1 block	TRPV1 ag	TRPML1 agonist
Cc1ccc(-c2nc(-c3cc4cc(Cl)ccc4oc3=O)sc2C)cc1	.	.	.	.	.	-1
Cc1ccc(N2CCN(C(=O)N3CCOCC3)CC2)cc1C	-34	-2	15	1	13	0
CCCCNC(=O)C(CC)n1c(SCc2cccc(F)c2)nc2ccncc21 (configuration not stated)	.	.	.	.	.	-1
c1ccc(N2CCN(c3ccc4nncn4n3)CC2)nc1	19	-2	6	-184*	-4	-1
Cc1cc(NC(=O)CCN2CCN(C/C=C/c3ccccc3)CC2)ccc1Br	-25	18	-5	-108*	1	0
Cc1cccc(C(=O)O)c1NC(=O)c1ccc(F)cc1	-194*	11	-1	0	2	0
O=C(c1ccc(-c2cccc(C(F)(F)F)c2)o1)N1CCOCC1	-4	-18	6	-4	86*	2
CCOC(=O)c1sc(N(Cc2ccccc2)C(=O)COC(=O)c2cnccn2)nc1C	-7	-11	0	-92*	4	0
COc1ccc(-c2sc3ccc(OC)cc3c2-c2ccc(OC)c(F)c2)cc1	-16	-3	3	-4	2	-1
COc1ccc(N(C)C(=O)C2CCCN2S(=O)(=O)c2cccc3nsnc23)c(OC)c1 (configuration not stated)	-208*	23	5	-7	2	-1
CN(C1CCCCC1)S(=O)(=O)c1cccc(C(=O)OCC(=O)NC2CCCc3ccccc32)c1 (configuration not stated)	53	5	11	-92*	2	2
CCOc1ccc(/C=C2\SC(=S)N(N3C(=O)C4CC4C3=O)C2=O)cc1 (configuration not stated)	-6	-1	45	-99*	-1	3
O=[N+]([O-])c1cc(C(F)(F)F)ccc1NCCCCNS(=O)(=O)c1ccc(Cl)cc1	-8	-18	6	-103*	-1	0
COc1cc(OC)c(NC(=O)CC(c2cccs2)N2Cc3ccccc3C2=O)cc1Cl (configuration not stated)	.	.	43	.	.	1
Cc1ccc(C2/C(=C(\O)c3c(C)nc4c(C)cccn34)C(=O)C(=O)N2CCN(C)C)o1 (configuration not stated)	17	.	-9	-4	.	1
CCOC(=O)c1sc(N2C(=O)c3oc4cc(C)c(C)cc4c(=O)c3C2c2ccc(C)cc2)nc1C (configuration not stated)	.	.	1	.	.	0
CCCCn1nnnc1C(c1ccccc1)N1CCN(Cc2c(F)cccc2Cl)CC1 (configuration not stated)	.	.	.	.	.	57*
COc1ccccc1C(=O)Nc1ccnn1C1CCN(Cc2ccccc2OCCO)CC1	-39	-6	-6	-82*	1	0
O=C(C[n+]1csc2ccccc21)c1ccc(I)cc1	.	.	.	.	.	-1
Cc1cc(Cl)ccc1OCC(=O)N(Cc1sccc1C)C1CCS(=O)(=O)C1 (configuration not stated)	.	.	16	.	.	0
O=C(NCCCn1ccnc1)C(Cc1ccc([N+](=O)[O-])cc1)N1C(=O)c2ccccc2C1=O (configuration not stated)	-119*	0	3	-88*	1	0
Cc1ccc(C)c(N2CCN(C(=O)c3ccc4c(=O)n(CCc5ccccc5)c(=O)[nH]c4c3)CC2)c1	.	.	46	.	.	-1
COc1ccccc1/C=C/c1cnccn1	.	.	.	.	.	-1
Nc1nc(CN2CCCCCC2)nc(Nc2ccccc2)n1	3	-8	0	-32	7	0
Cc1cccc(CNS(=O)(=O)c2csc(C(N)=O)c2)c1	-3	17	3	-5	-5	3
SMILES	hERG WT inh	TRPV1 potentiator	TRPML1 blocker	KCNH2 3.1 block	TRPV1 ag	TRPML1 agonist
Cc1cccc(NCCC(=O)c2ccc([N+](=O)[O-])cc2)c1C	4	-10	66	-83*	16	-1
COc1ccc(CCNc2ncnc3c2nnn3C)cc1	.	.	27	.	.	4
COc1ccc(Cl)cc1NC(=O)CN1CCN(S(=O)(=O)c2ccc(F)cc2)CC1	26	4	1	-8	1	0
CCc1ccccc1Nc1nc2ccccc2c2nncn12	.	.	-6	.	.	1
CC(C)(C)n1ncc2c(=O)n(Cc3ccccc3SC(F)(F)F)cnc21	.	.	11	.	.	1
COc1cc(OC)cc(C(=O)OCC(=O)Nc2nnc(-c3ccccc3)o2)c1	3	.	7	18	.	1
CCC1(CC)SCCNC1=O	-282*	.	-11	-1	.	0
CN(C)CCN(Cc1ccco1)C(=O)c1oc2ccccc2c1NC(=O)c1cccc(F)c1	.	.	-13	.	.	2
O=C(NCc1ccccn1)c1nc(Cn2cc([N+](=O)[O-])cn2)no1	-1	-2	-6	-17	2	1
N#Cc1ccc(NC(=O)COc2ccccc2C(=O)Nc2ccccc2)cc1	.	.	.	.	.	0
O=C1NC[C@H](Cc2ccccc2)N(CC2CCN(CCc3ccc(-c4ccccc4)cc3)CC2)C1=O	-43	.	3	-93*	.	-1
COc1cc(OC)cc(-c2nnc(Nc3nc4c(F)cccc4s3)o2)c1	2	8	8	12	1	0
CCOc1ccccc1OCCN1CCC(Cc2ccccc2)CC1	5	3	-16	?	2	-1
COc1cccc(NC(=O)Nc2ccc(C(C)(C)C)cc2)c1	9	-3	4	10	82*	-1
COc1cccc(/C=C/C(=O)Nc2ccc3[nH]c(=O)[nH]c3c2)c1	2	4	44	6	93*	0
C=CCOC(=O)/C(=C/c1cccc2ccccc12)NC(=O)c1ccccc1	-275*	-22	-10	-25	?	0
COc1cccc(CNC(=O)CN2N=C(c3ccc(C)cc3)CCC2=O)c1	.	.	-5	.	.	-1
COc1ccc(-c2cc(C3CCN(Cc4cccc(C(F)(F)F)c4)CC3)[nH]n2)cc1	47	-3	-7	.	3	0
CC(=O)N1CCN(c2ccc(NC(=S)NC(=O)/C=C/c3ccccc3)cc2)CC1	.	2	.	.	0	.
CCOC(=O)C(/C(C)=N/NC(=O)c1ccccc1[N+](=O)[O-])C(C)C (configuration not stated)	0	-9	0	-83*	9	0
O=S(=O)(Nc1cccc2cccnc12)c1cccs1	.	7	-5	.	14	2
CC1(C)CC(=O)CC2(C1)NCC(c1ccccc1)c1c2[nH]c2ccccc12 (configuration not stated)	-75*	5	2	-102*	10	0
CC1CN(CC(O)COC(c2ccc(Cl)cc2)c2ccc(Cl)cc2)CC(C)O1 (configuration not stated)	?	-10	8	-76*	6	0
